Compounds without any hit were thinned out: in the full panel of roughly 83,000, 20% have a hit.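 Percent growth is the endpoint: 0 to 100 indicates growth inhibition (40 means 60% inhibition), 0 means no net growth, and negative values indicate cell death.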 A number with no mark means an inactive call. Active and inactive are the calls of the source. The calls were made as follows: active = growth percent below 10; inactive = the rest.
How the values were obtained:
Assay in all cases: NCI-60 one-dose screen, 48 h (100 = growth as untreated, 0 = no growth, -100 = all killed)
DU-145 prostate = conditions: 10 µM
K-562 leukemia = conditions: 10 µM
MDA-MB-231 breast = conditions: 10 µM
RXF 393 renal = conditions: 10 µM
SF-268 CNS = conditions: 10 µM
SF-295 CNS = conditions: 10 µM
SF-539 CNS = conditions: 10 µM
UACC-257 melanoma = conditions: 10 µM
M14 melanoma = conditions: 10 µM
HCT-15 colon = conditions: 10 µM
HT29 colon = conditions: 10 µM
SNB-75 CNS = conditions: 10 µM
SNB-19 CNS = conditions: 10 µM
U251 CNS = conditions: 10 µM
PC-3 prostate = conditions: 10 µM
SK-MEL-5 melanoma = conditions: 10 µM
UACC-62 melanoma = conditions: 10 µM unless noted
LOX IMVI melanoma = conditions: 10 µM
SK-MEL-28 melanoma = conditions: 10 µM
MALME-3M melanoma = conditions: 10 µM

Row | SMILES | growth (DU-145 prostate) | growth (K-562 leukemia) | growth (MDA-MB-231 breast) | growth (RXF 393 renal) | growth (SF-268 CNS) | growth (SF-295 CNS) | growth (SF-539 CNS) | growth (UACC-257 melanoma) | growth (M14 melanoma) | growth (HCT-15 colon) | growth (HT29 colon) | growth (SNB-75 CNS) | growth (SNB-19 CNS) | growth (U251 CNS) | growth (PC-3 prostate) | growth (SK-MEL-5 melanoma) | growth (UACC-62 melanoma) | growth (LOX IMVI melanoma) | growth (SK-MEL-28 melanoma) | growth (MALME-3M melanoma)
1 | CCCCC1(CC)COC(CCC)OC1 (stereo not given) | 102% | 106% | 106% | 101% | 98.6% | 119% | 98.3% | 101% | 99.7% | 91.7% | 103% | 99.1% | 99.9% | 94.7% | 82% | 103% | 96.6% | 97.3% | 115% | –
2 | CCCCCCCO | 114% | 106% | 104% | 97.3% | 125% | – | 89.5% | 93.5% | 98.5% | 95.6% | 132% | 106% | 102% | 97.8% | 105% | 99.2% | 97.7% | – | 98.3% | –
3 | OCCN(CCO)C(=S)S | 111% | 111% | – | 113% | – | 101% | 106% | 79.6% | 108% | 104% | 113% | 129% | – | 102% | 104% | 94.8% | 91.7% | 107% | 113% | 95.1%
4 | CCCCCCCCCCCCCC(=O)Oc1ccc[nH]c1=O | 103% | 90% | – | 113% | – | 97.1% | 99% | 84.3% | 101% | 85.8% | 91.9% | 110% | – | 96.3% | 86.9% | 97.1% | 88.7% | 44.1% | 109% | 95.2%
5 | O=S(=O)(O)c1ccc(Cl)c(Cl)c1 | 120% | 105% | 108% | 132% | 113% | 112% | 107% | 124% | 101% | 107% | 109% | 91.6% | 101% | 105% | 94.1% | – | 99% | 91.8% | 112% | –
6 | C[C@]12CC[C@@H]3c4ccc(OCC(=O)O)cc4CC[C@H]3[C@@H]1CCC2=O | 109% | 78.7% | 101% | 115% | 91% | 111% | 97.5% | 93.4% | 97.2% | 106% | 104% | 83.5% | 103% | 104% | 95.7% | 99.9% | 96.5% | 86% | 118% | –
7 | Nc1ncnc2c1nc(N)n2C1OC(CO)C(O)C1O (stereo not given) | -21.8% (active) | 19.3% | -16.9% (active) | -59.6% (active) | -57.8% (active) | -70.2% (active) | -94.4% (active) | -56.6% (active) | -85.6% (active) | -7.88% (active) | -4.96% (active) | -75.8% (active) | -16.5% (active) | 2.54% (active) | -11.7% (active) | -87.6% (active) | -68.3% (active) | -80.3% (active) | -48.1% (active) | –
8 | CC(=O)OC(C(=O)O)c1ccccc1 (stereo not given) | 106% | 108% | 105% | 112% | 101% | 113% | 111% | 106% | 110% | 111% | 104% | 116% | 115% | 109% | 91% | 105% | 112% | 105% | 119% | –
9 | Cc1ccc(C)n1-c1ccsc1C(=O)NNC(=O)CCl | 105% | 96.3% | – | 101% | – | 103% | 101% | 91.3% | 77.8% | 88.8% | 106% | 112% | – | 95.6% | 93.4% | 85.8% | 82.7% | 16.4% | 111% | 86.7%
10 | Cc1cc(OCCO)cc(C)c1Cl | 117% | 118% | 114% | 134% | 109% | 130% | 111% | 110% | 112% | 97.6% | 113% | 124% | 106% | 110% | 97.2% | 112% | 95.7% | 98% | 118% | –
11 | CCOC(=O)Nc1nn[nH]n1 | 108% | 110% | 104% | 105% | 100% | 106% | 97.7% | 116% | 95.3% | 91.7% | 110% | 94.8% | 99.5% | 115% | 96.8% | 103% | 99.3% | 92.9% | 115% | –
12 | CC1=NN(c2ccccc2)C(=O)/C1=C\N1CC(=O)NC1=S | 106% | 104% | 98.3% | 108% | 101% | 104% | 109% | 90.6% | 103% | 107% | 103% | 91.2% | 101% | 98.3% | 93.6% | 101% | 97.1% | 98.4% | 112% | –
13 | CCCCCC(C)(CC(=O)O)CC(=O)O | 122% | 106% | 138% | 101% | 122% | – | 105% | 101% | 109% | – | 105% | 97.4% | 116% | 102% | 99.6% | – | 119% | 112% | 108% | –
14 | CCOC(=O)c1ccc(Nc2sc(C(=O)c3cccc([N+](=O)[O-])c3)c(N)c2C#N)cc1 | 29.2% | 16.1% | 45.9% | 15.8% | 44.4% | -44.3% (active) | 1.59% (active) | 17.4% | 24% | 32.3% | 8.29% (active) | -6.96% (active) | 48.8% | 11.5% | 31.1% | 10.9% | 28.6% | 39.5% | 63.1% | –
15 | O=C(CCl)Nc1ccc2c(c1)C(=O)c1ccc(NC(=O)CCl)cc1C2=O | -55.7% (active) | -14.9% (active) | -48.2% (active) | -86% (active) | -66.6% (active) | -22.6% (active) | -92.2% (active) | -12.2% (active) | -55.5% (active) | -86.6% (active) | -59.8% (active) | -55.4% (active) | -45.3% (active) | -89.3% (active) | – | -88% (active) | -73.1% (active) | -89.6% (active) | -40.6% (active) | –
16 | CSc1[nH]c(=O)ncc1F | 106% | 111% | – | 105% | – | 97.4% | 95.7% | 72.8% | 103% | 100% | 112% | 102% | – | 100% | 96.5% | 101% | 92.8% | 95.8% | 111% | 97.8%
17 | O=c1[nH][nH]c(=O)c2cc([N+](=O)[O-])ccc12 | 126% | 98.9% | 106% | 109% | 111% | 117% | 108% | 110% | 99.9% | 121% | 103% | 83.4% | 108% | 101% | 104% | – | 112% | 94.8% | 115% | –
18 | O=S(=O)(O)C(Nc1ccccc1)c1ccccc1 (stereo not given) | 110% | 87.6% | 99.1% | – | 107% | 107% | 93.6% | 140% | 98.7% | 105% | 105% | 71.9% | 101% | 101% | 102% | 77.3% | 88.9% | 93.8% | 104% | –

From PubChem BioAssay (NCI)
